Experimental findings from PubChem BioAssay (NCATS) are described below.

Records with an inconclusive call do not appear. Entries that show only a call come without a potency. Calls of active or inactive are those of the source. Calls come from the whole dose curve; as a rule, active = well fitted cell-killing curve with a large enough effect; inconclusive = small, poorly fitted or top-dose-only effect; inactive = flat fitted curve, though single readings scatter.
Potency is the fitted concentration of half-maximal effect.

This experiment is described as follows: Quantitative highthroughput screen to assess conditional lethalithy of P12 Ichikawa cells grown in Human Plasma-Like Medium with dialyzed fetal bovine serum (HPLM+ds) (AID 1963879). Note: nearly all actives have a fitted effect of over 35% in size. The following applies: ATP luminescence, 48 h; Potency: viability; series mostly up to 45.8 µM. From the text:
Assay Provider: Jason Cantor Ph.D.
Department of Biochemistry
University of Wisconsin-Madison, Madison, WI, USA
Chemical screening studies have identified drug sensitivities across hundreds of cancer cell lines but most putative therapeutics fail to translate. Discovery and development of drug candidates in models that more accurately reflect nutrient levels in human blood is a major challenge. Here we performed high-throughput screens in conventional versus Human Plasma-Like Medium (HPLM) to identify compounds that were "missed" when screening using the artificial culture condition. Sets of conditional anticancer compounds spanned phases of clinical development and included non-oncology drugs were assessed. […] We also traced conditional phenotypes for several chemotherapeutics to availability of HPLM-specific metabolites and confirmed others for compounds whose reported targets are encoded by nonessential genes. Our findings establish generalizable strategies for exploiting conditional lethality in HPLM to reveal therapeutic candidates and mechanisms of action in cancer cells.
Described herein are the results of each viability screens against three cell lines: NOMO1 (an acute myeloid leukemia cell line); P12-Ichikawa (a T-cell acute lymphoblastic leukemia); and SEM (a B-cell ALL). Each assay was screened using 3 different cell culture media: homemade human plasma-Like medium with 10% dialyzed fetal bovine serum (HPLM+ds); RPMI1640 with 10% untreated FBS and 5mM glucose (RPMI+s); and RPMI1640 with 10% dialyzed fetal bovine serum and 5 mM glucose (RPMI+ds).
PROTOCOL TABLE (as described by Inglese J, Shamu CE and Guy RK. 2007)
SEQUENCE No. (e.g., 1, 2, 3, etc.); […] (e.g., Cells, Incubation, Reagent, etc.); VALUE and DESCRIPTION.
1; Cells; 5 uL; white, solid bottom 1536-well Greiner assay plate.
2; Compounds; 23 nL; Kalypsis pin tool (Wako USA) equipped with a 1536-well pin head to transfer to the assay plates.
3; Incubation; 48 hours; 37C incubation.
4; Reagent; 3 uL; CellTiter Glo (Promega).
5; Incubation; 5 min, room temperature
6; Detection; Luminescence, Viewlux PerkinElmer.
NOTES (numbers refer to Sequence numbers above)
1. Briefly, 5 ul of cell reagent was dispensed using a Multidrop Combi Dispenser. The NOMO1 and SEM cells were plated at 500 cells/well and the P12-Ichikawa line at 1000 cells/well.
2. After seeding the cells, 23 nL of MIPE 4.1 library compounds (in DMSO) were added to each plate using a Kalypsys 1536 Pintool dispenser. Bortezomib at final concentration of […] and DMSO were added to each plate as positive and negative controls respectively. For each screen, MIPE 4.1 compounds were added over an eleven-point concentration range […] in 3-fold dilutions.
3. Each plate was covered with a stainless steel gasketed lid to prevent evaporation and incubated for 48 hour at 37C, 95% relative humidity, and 5% CO2.
4-5. Three microliter CellTilter-GloTM luminescent substrate mix (Promega) reagent was added to the assay plate and incubated at room temperature for 5 min.
6. The luminescence signal was measured using a ViewLux (PerkinElmer) multiplate reader with a 2 second exposure time per plate. Data for each compound were normalized as percent viability such that measurements for DMSO and the empty well controls in each plate were defined as 100% and 0%, respectively.
Regarding `C[C@]12COC(=O)C[C@@H]1CC[C@@H]1[C@H]2CC[C@@]2(C)[C@H]1CC[C@]2(C)O`, the Potency result was “inactive”.
For `CN1C(=O)CCS(=O)(=O)C1c1ccc(Cl)cc1` (stereo not given) the value was “inactive”; for `CC[C@@H](C(N)=O)N1CCCC1=O`, “inactive”; for `C[C@@H]1CC[C@H]2[C@@H](C)C(=O)O[C@@H]3O[C@@]4(C)CC[C@H]1[C@]32OO4`, “inactive”.
For `c1cc2c(cc1[C@H]1OC[C@H]3[C@H]1CO[C@H]3c1ccc3c(c1)OCO3)OCO2` the value was “inactive”; for `CC[C@@]1(O)C(=O)OCc2c1cc1n(c2=O)Cc2cc3ccccc3nc2-1`, 29.6 nM (active); for `Cc1[nH]nc2ccc(-c3cncc(OC[C@@H](N)Cc4c[nH]c5ccccc45)c3)cc12`, 1660 nM (active).
With `CC(C)(C)c1cc(C=C(C#N)C#N)cc(Br)c1O` the entry was “inactive”; with `C[C@@H]1[C@H](O)[C@@H](C)C=CC=CCCC=CC=CC=CC=C[C@H](O[C@H]2O[C@@H](C)[C@H](O)[C@@H](N)[C@@H]2O)CC2O[C@](O)(C[C@@H](O)[C@H](O)CC[C@@H](O)C[C@@H](O)C[C@@H](O)CC(=O)O[C@H]1C)C[C@H](O)[C@H]2C(=O)O`, “inactive”.
As for `CCOc1ccccc1-n1c(C(C)N2CCN(C(=O)COc3ccc(Cl)cc3)CC2)nc2ccccc2c1=O` (stereo not given), the Potency was 741 nM (active).
For `CC1=C(O)C(=O)C=C2C1=CC=C1[C@@]2(C)CC[C@@]2(C)[C@@H]3C[C@](C)(C(=O)O)CC[C@]3(C)CC[C@]12C`, the Potency was 5900 nM (active).
For `NCC1(CC(=O)O)CCCCC1` the value was “inactive”.
With `CC1=C2C[C@@H]3[C@@H](CC=C4C[C@@H](O)CC[C@@]43C)[C@@H]2CC[C@]12O[C@H]1C[C@H](C)CN[C@H]1[C@H]2C` the entry was “inactive”; with `CCN(CC)C(=O)c1ccc(C2=CC3(CCNCC3)Oc3cccc(O)c32)cc1`, “inactive”.
With `C=C1C[C@H]2[C@H]3CCC(=O)[C@@]3(C)CC[C@@H]2[C@@]2(C)C=CC(=O)C=C12` the entry was “inactive”; with `O=C1C=CC[C@@H]2[C@H]3CCCN4CCC[C@@H](CN12)[C@@H]34`, “inactive”; with `Cc1c(C(=O)Nc2cccc(C(F)(F)F)c2)cc(-c2ccccc2)n1CCCN1CCOCC1`, “inactive”.
As for `C[C@]12CC[C@H]3[C@@H](CCC4=CC(=O)CC[C@@]43C)[C@H]1CC[C@H]2O`, the Potency result is “inactive”.
For `COCC1(CO)C(=O)C2CCN1CC2` (stereo not given) the value was 11800 nM (active); for `CN(C)CCc1ccc(O)cc1`, “inactive”.
Consider `Cc1cccc(C)c1NC(=O)CN1CCCC1=O`, for which the Potency entry is “inactive”.
With `C=C(C)[C@H]1Cc2c(ccc3c2O[C@@H]2COc4cc(OC)c(OC)cc4[C@@H]2C3=O)O1` the figure was 3720 nM (active); with `CC(C)[C@H]1C(=O)N[C@H](CO)Cc2c[nH]c3cccc(c23)N1C`, “inactive”; with `C#C[C@]1(O)C=C[C@@H]2[C@@H]3CCC4=CC(=O)CC[C@@H]4[C@H]3CC[C@@]21CC`, “inactive”.
For `Cc1ccccc1-n1c(Cn2cnc3c(N)ncnc32)nc2cccc(C)c2c1=O` the value was “inactive”.
For `C#CCN(C)[C@H](C)Cc1ccccc1` the value was “inactive”.
In the case of `Cc1nc(-c2ccc(-c3ccc(C(=O)N4CCc5cc6c(cc54)C4(CCN(C)CC4)CO6)cc3)c(C)c2)no1`, the Potency entry is “inactive”.
For `COC(=O)[C@@H](N)CCCN=C(N)N[N+](=O)[O-]` the value was “inactive”; for `CC(C)C[C@H](CN)CC(=O)O`, “inactive”.
Turning to `COc1cccc2c1[C@]13CCN(CC4CC4)[C@H](C2)[C@]1(OC)CCC(=O)C3`, the Potency entry was “inactive”.
For `CC(=Cc1csc(C)n1)[C@@H]1C[C@H]2O[C@]2(C)CCC[C@H](C)[C@@H](O)[C@@H](C)C(=O)C(C)(C)[C@@H](O)CC(=O)O1` the value was “inactive”.
In the case of `CCOC(=O)c1c(C(C#N)=CN)c2ccc(Cl)c(Cl)c2n1C`, the Potency result is “inactive”.
For `C[C@]12CC[C@H]3[C@@H](CCC4=CC(=O)CC[C@@]43C)[C@H]1CC[C@H]2OC(=O)CCC1CCCC1` the value was “inactive”; for `O=C(N[C@H]1CN2CCC1CC2)c1ccc(Cl)cc1`, “inactive”; for `CCCC[N+]1(C)[C@H]2CC(OC(=O)[C@H](CO)c3ccccc3)C[C@H]1[C@H]1O[C@H]12` (stereo not given in full), “inactive”.
For the molecule `CC[C@H]1C=CC=CC[C@@H](C)[C@H](O)[C@@](C)(O)C(=O)[C@@H](C)[C@H](O)[C@@H](C)C(=O)[C@@H](C)[C@H](O)[C@@H](C)C=CC(=O)O[C@@H]2[C@@H](C)[C@H](CC1)O[C@]1(CC[C@H](C)[C@H](C[C@@H](C)O)O1)[C@H]2C`, the Potency is 11800 nM (active).
For `CC(C)N(CCNC(=O)CN1CCCC1=O)C(C)C` the value was “inactive”; for `C[C@]12CCC(=O)C(O)=C1CC[C@@H]1[C@H]3CCC(=O)[C@@]3(C)CC[C@@H]12`, “inactive”; for `CC(C)[C@]12O[C@@H]1[C@@H]1O[C@]13[C@]1(O[C@H]1C[C@@H]1C4=C(CC[C@@]13C)C(=O)OC4)[C@H]2O`, 1.2 nM (active).
With `CN(C)[C@@H]1C(=O)C(C(N)=O)=C(O)[C@@]2(O)C(=O)C3=C(O)c4c(O)cccc4[C@@](C)(O)[C@H]3C[C@@H]12` the entry was “inactive”.
